Most compounds without a hit are left out; they make up all but 8.8% or so of the library.
KB-V1 cytotox = KB-V1 MDR subline cytotoxicity. KB-V1 MDR cells viability, CellTiter-Glo, 72 h. Potency, µM (titrated, usually from 46.1 µM), hits mostly cytotoxic. 400,000 compounds, 3.4% hits; note: nearly all actives have a fitted effect of over 60% in size
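KB-V1, DMEM (no phenol red) + 10% FBS; cpd pin-transferred, titration series; 72 h, 37 degrees C; CellTiter-Glo, luminescence. Data normalized, curve-fit.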
HT1080 IDH1KD tx = HT-1080 IDH1 knockdown cell toxicity (counter line). AID 686971. HT-1080 IDH1 knockdown viability, ATP luminescence, 48 h. Potency, µM (series often up to 46.1 µM), hits mostly cytotoxic. 360,000 compounds, 2% hits
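In this qHTS, HT-1080 cells depleted of IDH1 are exposed for 48 h at 37 °C to compound titrations. Toxicity is scored from CellTiter-Glo luminescence, with DMSO as full viability and medium alone as none.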
HT1080NT lethal = kills 2HG-producing HT-1080-NT fibrosarcoma cells | HT-1080-NT fibrosarcoma viability, CellTiter-Glo ATP luminescence, 48 h | Potency, µM (series often up to 46.1 µM), hits mostly cytotoxic | 360,000 compounds, 1.6% hits | AID 686970;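 note: NT is the 2HG producing partner of a matched IDH1 knockdown line; nearly all actives have a fitted effect of over 55% in size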
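Viability by CellTiter-Glo luminescence after 48 h compound exposure at 37C of HT-1080-NT cells (750/well, RPMI, 5% FBS). % activity scaled between DMSO wells and medium-only wells, then curve-fitted and categorized by curve class.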
IL1B secr inh = inhibitors of inflammasome signaling (IL-1 beta secretion) | 360,000 compounds, 4.7% hits | AID 743279 | activity change, % at 57.5 µM | THP-1 LPS/ATP IL-1B secretion, AlphaLISA, 16 h; stronger effect = lower value; in the data active = activity change below about -50%; inconclusive = mostly about -30% to -49%
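Secreted IL-1B measured by AlphaLISA bead assay after 16 h compound exposure of THP-1 cells; compounds (final up to 57.5 uM) added 1 h before LPS (250 ng/mL) and ATP (1.25 mM) stimulation; lower signal means less secretion.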
KB-3-1 tox = KB-3-1 parental cell cytotoxicity. KB-3-1 viability, CellTiter-Glo ATP luminescence, 72 h. Potency, µM (doses to about 46.1 µM), hits mostly cytotoxic. 400,000 compounds, 1.4% hits. AID 1347075; note: nearly all actives have a fitted effect of over 60% in size
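KB-3-1 parental drug-naive adenocarcinoma cells in DMEM/10% FBS, incubated 72 h at 37 C with pin-transferred compounds across a concentration series. Viability by CellTiter-Glo luminescence; concentration-response curves fitted after normalization.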
A number is an active result; n = inactive; u = inconclusive; x = not tested or not shown; [ ] = dose if it differs, or a comment. Unless noted, calls come from the whole dose curve; as a rule, active = well fitted curve in the direction sought with a large enough effect; inconclusive = small, poorly fitted or top-dose-only effect, or another doubt; inactive = no such curve, though single readings can be large; an effect the other way counts as inactive or inconclusive.

SMILES	KB-V1 cytotox	HT1080 IDH1KD tx	HT1080NT lethal	IL1B secr inh	KB-3-1 tox
NC(CCc1ccccc1)c1csc(NC(=O)Nc2cccc(C(F)(F)F)c2)n1 (stereo not given)	u	20.6µM	16.4µM	-56.5	u
N#C/C(=C\c1ccc(N2CCOCC2)c([N+](=O)[O-])c1)c1nc2ccccc2[nH]1	10.3µM	n	n	-103.9	u
O=C(OCN1C(=O)c2ccccc2C1=O)c1cc(S(=O)(=O)N2CCOCC2)ccc1F	n	n	n	-57	n
O=c1c(Cl)cc(Cl)nn1-c1ccccc1	u	u	u	-100	u
CC(C)=CCN1CCN(Cc2ccc(Sc3nncn3C)o2)CC1CCO (stereo not given)	n	n	n	n	n
CC(=O)N1CCN(c2ccc(NCc3ccc(-c4ccc(Br)cc4)o3)cc2)CC1	n	x	x	x	9.2µM
Cc1c(C(=O)Nc2ccc(F)cc2F)nnn1-c1ccccc1Br	n	x	x	x	n
Oc1ccccc1Nc1nc(NCC2CCCO2)c2ccccc2n1 (stereo not given)	16.4µM	n	n	-109.3	u
Cc1ccc(F)cc1NC(=O)c1sc2ncn(CC(=O)N3CCN(c4ccccn4)CC3)c(=O)c2c1C	n	n	n	n	n
CCOC(=O)c1cc(C)nc(Sc2ccc(C)cc2)c1C#N	n	21µM	u	n	u
CCOC(=O)CC(S(=O)(=O)c1ccccc1)S(=O)(=O)c1ccccc1	n	21µM	u	u	u
O=C(COc1ccc(Cl)cc1Cl)N(c1ccccn1)C1CCCCC1	n	n	n	n	u
CCCCCCCCN1C(=O)[C@H](CC(=O)N2CCSCC2)C[C@@]2(C(=O)OC)CCCCC=C12	u	u	u	-68.0	n
COc1cc(C2c3cc4c(cc3OC(NCCc3ccccc3)C2C)OCO4)cc(OC)c1OC (stereo not given)	2.91µM	1.03µM	1.03µM	n	4.11µM
C/C(=N\NC(=S)NCCc1ccccc1)c1ccc(C#N)cc1	n	7.1µM	6.3µM	n	n
Cc1cc(C(=O)CSc2nnc(N)s2)c(C)n1CCc1ccc(Cl)cc1	u	n	n	n	u
CC1=NOC(=O)/C1=C\c1ccc(-c2ccccc2Br)o1	n	u	n	-96	u
CN1CCN(c2ccc(C(=O)c3ccc(Br)cc3)cc2[N+](=O)[O-])CC1	u	u	n	-220	n
O=C(CCc1n[nH]c(=O)[nH]c1=O)Nc1cccc([N+](=O)[O-])c1	n	n	n	n	n
COc1ccc(C2Nc3ccccc3C(=O)N2c2ccc(Cl)cc2)cc1COc1ccc(NC(C)=O)cc1 (stereo not given)	n	x	x	x	u
C#CCN(C)Cc1ccccc1	n	n	n	n	n
CCOC(=O)C1(Cc2ccc(Cl)cc2)CCN(C(=O)CCc2ccncc2)CC1	4.1µM	n	n	u	n
Cn1c(NCc2ccccc2)nc2cc(-c3ccccc3)sc2c1=O	n	n	n	n	n
Cc1c(NC(=O)C(C)OC(=O)[C@@H](NC(=O)c2ccccc2)C(C)C)c(=O)n(-c2ccccc2)n1C (stereo not given in full)	n	n	n	n	n
Cc1cc(C)c(C)c(S(=O)(=O)N2CCC(C(=O)N(C)Cc3nc4ccccc4c(=O)[nH]3)CC2)c1C	23µM	u	n	n	n
SMILES	KB-V1 cytotox	HT1080 IDH1KD tx	HT1080NT lethal	IL1B secr inh	KB-3-1 tox
COCCNC(=O)CN1C(=O)/C(=C/c2ccccc2)Oc2ccc(C(C)(C)C)cc21	n	n	n	-53	n
Cc1ccc(-n2c(C)cc(C(=O)CSc3nncs3)c2C)cc1	u	u	u	n	23µM
O=C(NCC(c1ccco1)N1CCCCC1)c1ccc(COc2ccccc2)cc1 (stereo not given)	u	n	n	-72	u
COc1cc2nc(N3CCCN(C)CC3)nc(Nc3ccncc3)c2cc1OC	n	x	x	x	13µM
Clc1ccc(-n2nnnc2-c2cnc3ccc(Cl)cc3c2-c2ccccc2)cc1	u	n	n	n	u
CCS(=O)(=O)c1ccc(C(=O)Nc2ccccc2OC)c(Cl)c1Cl	n	n	u	-60	n
O=S(CC(O)COCc1ccc(Cl)cc1)c1ccccn1 (stereo not given)	n	n	n	n	n
CCc1ccc(CNC(=O)C(CC)n2ccc3cc(S(=O)(=O)N4CCCCC4)ccc32)cc1 (stereo not given)	n	x	x	x	n
CCN(CC)Cc1c(O)ccc2c([N+](=O)[O-])c(C)n(-c3ccc(OC)cc3)c12	n	u	u	-74.8	u
COc1ccc(-n2c(=O)c3ccc(C(=O)NCc4ccc(C)cc4)cc3n(CC(=O)Nc3cccc(F)c3)c2=O)cc1	n	x	x	x	n
Cc1cc(C)n(CC(=O)N/N=C/c2cc(Br)cc([N+](=O)[O-])c2O)n1	n	n	n	n	n
c1ccc(CN2CCN(c3ncnc4c3[nH]c3ccccc34)CC2)cc1	2.6µM	u	u	-95	18µM
Oc1ccc(CN2CCc3ccccc3C2)c2cccnc12	u	13µM	12µM	n	4.6µM
CC1(Cc2cc(Cl)ccc2C(F)(F)F)C(=O)Nc2cc(F)ccc21 (stereo not given)	u	u	u	n	n
COc1ccc(NS(=O)(=O)c2ccc(NC(=S)NC(=O)/C=C/c3ccccc3)cc2)nn1	n	n	n	-61	n
Clc1ccc(C#Cc2cccnc2)cc1	u	n	n	n	n
Cc1nn(C)c(C)c1S(=O)(=O)N1CCCC(C(=O)N2CCN(c3ccc(Cl)cc3)CC2)C1 (stereo not given)	n	u	n	n	18.4µM
CC(C)NC(=O)Cn1c(SCC(=O)N2CCCCCC2)nc2ccccc21	15µM	n	n	n	n
COc1ccc(Br)cc1CN1CCN(C(=O)c2ccc(OC)c(OC)c2)CC1	n	n	n	n	n
CCCCc1c(-c2ccccc2OC)ncn1C1CCCC1	13µM	u	u	n	18µM
CC1(C)OC(=O)C2(Cc3ccc(Br)cc3N3CCCCC32)C(=O)O1 (stereo not given)	n	x	x	x	n
O=C(N=C1SC2CS(=O)(=O)CC2N1Cc1ccccc1)C1CC1 (stereo not given)	n	n	n	n	n
Cc1nnsc1S(=O)c1ccc(Cl)c(Cl)c1 (stereo not given)	u	u	u	-62	u
CC(=O)c1ccc(-c2cnc3c(NC=O)cc(-c4ccc(C(=O)NC5CC5)cc4)cn23)cc1	n	7.3µM	15µM	-64	n
CCOC(=O)N1CCN(S(=O)(=O)c2ccc(C(=O)Nc3sc4c(c3C(N)=O)CCN(CC)C4)cc2)CC1	n	u	u	-68	u
Cc1cc(S(=O)(=O)NC2CCN(Cc3ccccc3)CC2)c(C)cc1Cl	n	21µM	u	-96	n
C[C@@H]1CC=C[C@H]2[C@H]1C(=O)N(Cc1ccccc1)[C@H]2c1ccc2ccccc2c1	n	u	n	n	n

Screens from PubChem.
